Measured potencies and affinities stand elsewhere.

One test concerns Klebsiella pneumoniae. The following applies: Concentration 32 ug.mL-1;; ASSAY_TEST Inhibition of Bacterial Growth; detection method Absorption (OD600); MEDIA CAMHB; plate type 384well; NBS; CORNING #3640; time 18 hr.
The next test deals with Candida albicans. The following applies: Concentration 32 ug.mL-1; ASSAY_TEST Inhibition of Fungal Growth; detection method Absorption (OD530).
The subject of a further test is Cryptococcus neoformans. The following applies: Concentration 32 ug.mL-1; ASSAY_TEST Inhibition of Fungal Growth; detection method Resazurin; Absorption (OD600-OD570); plate type 384well; NBS; CORNING #3640. In general terms: Alamar Blue is a resazurin reagent that responds to reducing activity.

Broadly, the Inhibition is the change of the read-out against control, counted positive when it falls. `COC(=O)c1cccc(NC(=O)Cn2nc3c(Oc4ccccc4)nccn3c2=O)c1`: the Inhibition in the test with Klebsiella pneumoniae is listed as 3.42%; in the test with Candida albicans it was 3.07%; with Cryptococcus neoformans, -9.43%.
`O=C(Cn1nc2nc(Nc3ccc(F)cc3)ccn2c1=O)Nc1cc(F)ccc1F`: the Inhibition in the test with Klebsiella pneumoniae is reported as 11.06%; with Candida albicans it was 4.41%; with Cryptococcus neoformans, -6.4%.
Taken in the same sequence, the figures for `COc1ccc(CNC(=O)Cn2nc3c4cc(-c5ccc(Cl)cc5)nn4ccn3c2=O)cc1` were 11.83%, 1.19% and -27.86%.

The values above are taken from ChEMBL document CHEMBL4513146, “CO-ADD screening of Karazin Kharkiv National University (Ukraine) compounds”.
